Source: PubChem BioAssay (National Center for Advancing Translational Sciences (NCATS))
Epigenetic derep: Quantitative High-Throughput Screen for Regulators of Epigenetic Control | murine LDR cells, GFP reporter derepression, 30 h | Potency, µM (doses to about 53.9 µM), without a hit: at the top dose GFP activation, usual class: activators | hit rate 0.2% among 280,000; further: % of control where 0% means no effect; nearly all actives have a fitted effect of over 60% in size
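Murine LDR cells bearing a silenced CMV-driven GFP reporter were exposed to compound for 30 h at 37 C. After PBS washes, GFP-positive cells (20-120 um objects) counted by laser-scanning microplate cytometry.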
A549 tox: Nrf2 qHTS screen for inhibitors: counterscreen for cytotoxicity; A549 ARE-Fluc cells, CellTiter-Fluor viability, 18-24 h; Potency, µM (doses to about 46 µM), for inactives: at the top dose activity change, negative = cytotoxicity, hits mostly inhibitors; hit rate 0.16% among 390,000; AID 504648, 2011; further: on the % scale 0 is the no-effect control and ±100 the full control effect
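A549 ARE-Fluc cells in 5% FBS OPTI-MEM, 5000 cells/well, rested 2 h then exposed to compounds in concentration-response for 18-24 h at 37 °C. Viability by CellTiter-Fluor fluorescence (Ex 405/Em 525) after 30 min; luciferase luminescence (BugLite, 15 min, RT) read afterwards.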
Nrf2 block: Nrf2 qHTS screen for inhibitors; A549 ARE-Fluc reporter, luciferase luminescence, 18-24 h; Potency, µM (top dose mostly 46 µM), inactives show at the top dose activity change, negative = inhibition, most hits filed as inhibitors; hit rate 2.1% among 360,000; AID 504444, 2011; further: on the % scale 0 is the no-effect control and ±100 the full control effect; nearly all actives have a fitted effect of over 60% in size
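Nrf2 activity is the BugLite luminescence, read 15 min after reagent at room temperature, following CellTiter-Fluor cytotoxicity readout (30 min, 37C). Compound titrations were applied for 18-24 h to 5000 A549 ARE_Fluc cells/well in 5% FBS OPTI-MEM.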
PINK1 modulator: A Quantitative High throughput Screen to Identify Chemical Modulators of PINK1 Expression. PINK1 immunofluorescence, high-content cytometry, 24 h. Potency, µM (series often up to 76.6 µM), without a hit: at the highest dose activation (PINK1 increase), hits mostly activators. hit rate 0.2% among 410,000; active means well fitted activation curve with a large enough effect; inconclusive means small, poorly fitted or top-dose-only effect; cell line not stated here; further: % of control where 0% means no effect; nearly all actives have a fitted effect of over 65% in size
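PINK1 protein, normally rapidly degraded, was detected by immunofluorescence after 24 hour compound treatment of a stable cell line. Titration data (5 concentrations) came from laser-scanning cytometry, with CCCP-treated wells as controls.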
Nrf2 activator: qHTS of Nrf2 Activators; Potency, µM (highest dose often 46.1 µM), without a hit: at the highest dose activation, hits mostly activators; AREc32 ARE-luciferase reporter (MCF7-derived line), luminescence, 24 h; AID 624171, 2012; hit rate 0.31% among 410,000; further: % of control where 0% means no effect; nearly all actives have a fitted effect of over 65% in size
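ARE-driven firefly luciferase activity in AREc32 cells measured after a 24 hr compound exposure at 37 deg C, using Steady-Glo reagent and a 30 min room-temperature hold.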
Numbers without * were called inactive; ? = inconclusive; · = no result shown; ! = not confirmed by another sample; [ ] = dose if it differs, or a comment. Hits are enriched below; roughly 2.4% of the tested compounds scored in any of these assays. Unless noted, the call rests on the fitted dose curve; in most records, active means well fitted curve in the direction sought with a large enough effect; inconclusive means small, poorly fitted or top-dose-only effect, or another doubt; inactive means no such curve, though single readings can be large; an effect the other way counts as inactive or inconclusive. Potency means the concentration at half of the fitted maximal effect.

SMILES	Epigenetic derep	A549 tox	Nrf2 block	PINK1 modulator	Nrf2 activator
CCN(CC)c1ccc(N=Cc2c(O)n(Cc3ccccc3)c(=O)[nH]c2=O)cc1	13µM*	1%	2%	15%	0%
CCn1nc(/C=C/c2ccccc2)nc2c(=O)n(C)c(=O)nc1-2	2%	5.8µM*	?	-2%	-3%
N#Cc1cccc(NC(=O)N2CC[C@@]3(CCCN(C(=O)Oc4ccccc4)C3)C2)c1	·	·	·	0%	·
CN(Cc1ccccc1)C(=O)Cn1c(=O)oc2cc(S(=O)(=O)NCc3ccccc3)ccc21	2%	-5%	18µM*	4%	0%
CC1CC(C)CN(S(=O)(=O)c2ccc3c(c2)oc(=O)n3CC(=O)NCc2cccnc2)C1 (stereo not drawn)	1%	-5%	?	2%	-1%
COc1cccc(CN2CCN(Cc3cccc(F)c3)CC2)c1	·	2%	-6%	7%	-1%
CC(=O)OC1CC(OC2C(O)CC(OC3C(O)CC(OC4CCC5(C)C(CCC6C5CCC5(C)C(C7=CC(=O)OC7)CCC65O)C4)OC3C)OC2C)OC(C)C1OC1OC(CO)C(O)C(O)C1O (stereo not drawn)	·	?	0.037µM*	-6%	-1%
COc1ccc(CN2CCN(c3ncnc4sc5c(c34)CCCC5)CC2)cc1F	6%	-19%	10µM*	-1%	3%
CC(C)(C)[C@]1(O)C[C@@H]2OC(=O)CC23C(=O)O[C@@H]2OC(=O)[C@H](O)C231 (stereo partly drawn)	0%	·	·	·	·
C=CC[C@@H](CC(=O)N(CCO)Cc1ccccc1)C(=O)NC[C@@H](OC(=O)[C@@H](CC=C)CC(=O)OC(C)(C)C)c1ccccc1	·	-27%	?	6%	-1%
CCOP(=O)(CCP(=O)(OCC)OCC)OCC.C[CH2][Sn]([Cl])([Cl])[CH2]C	·	16µM*	?	-7%	-2%
CC1=C(O)C(=O)[C@@H]2O[C@@H]2C1=O	1%	·	·	·	·
O=C(Nc1cccc(F)c1)N1CC2(CCNCC2)C1	·	·	·	-1%	·
C[CH2][Hg][S]c1ccccc1C(=O)O	5%	16µM*	?	-1%	?
Cc1ccnc(SCc2nc3ccccc3s2)n1	0%	0%	·	2%[38.3 µM]	13µM*
CCCCCCC(=O)N/N=C/c1c(O)n(C(C)CC)c(=S)[nH]c1=O (stereo not drawn)	0%	-6%	15µM*	2%	0%
CCc1ccc(CNC(=O)c2ccc3c(c2)N=C(C)c2cc(C)ccc2S3)cc1	1%	-4%	?	5%	-1%
CCC(=NCc1cc(OC)cc(OC)c1)c1c(O)n(C)c(=O)n(C)c1=O	0%	?	23µM*	2%[38.3 µM]	0%
C=CCN1CCC23c4c5ccc(O)c4OC2/C(=N/N=C2\CCC4(O)C6Cc7ccc(O)c8c7C4(CCN6CC=C)C2O8)CCC3(O)C1C5 (stereo not drawn)	0%	·	·	·	·
Cc1nccc2c1[nH]c1ccc(Br)cc12	·	-3%	-7%	0%	5%
COC(=O)C12CC3=CC(CC3=O)Cc3ccccc3[C@@H]1CNC2=O (stereo partly drawn)	-1%	·	·	·	·
CCCCCCC(=O)N/N=C/c1c(O)n(C2CC2)c(=S)[nH]c1=O	1%	1%	3%	2%	0%
COc1cc(=O)n2c(c1C(=O)N(C)Cc1nonc1C)CCN(C(=O)C1C(C)(C)C1(C)C)CC2	·	·	·	0%	·
Cl.Cl.Cl.Cl.Cl.Cl.N.N.N.N.NNNNN.NNNNN.O.O.[Ru].[Ru].[Ru]	1%	·	·	·	·
COc1cc([C@@H]2c3cc4c(cc3[C@H](O)[C@H]3COC(=O)[C@@H]23)OCO4)cc(OC)c1OC	·	-12%	?	7%	·
SMILES	Epigenetic derep	A549 tox	Nrf2 block	PINK1 modulator	Nrf2 activator
CCN1C(=O)c2ccccc2Sc2ccc(NC(=O)Nc3ccc(Br)c(C)c3)cc21	-1%	-27%	·	16µM*	1%
CC[C@@]1(O)C(=O)OCc2c1cc1n(c2=O)Cc2cc3c(O)cccc3nc2-1	8%	·	·	·	·
C=CC[C@H](CC(=O)N(CCO)Cc1ccccc1)C(=O)NC[C@H](OC(=O)[C@@H](CC=C)CC(=O)OC(C)(C)C)c1ccccc1	·	?	18µM*	13%	-4%
O=C1/C(=C\c2ccccc2)C[C@@]2(O)[C@H]3Cc4ccc(O)c5c4[C@@]2(CCN3CC2CC2)[C@@H]1O5	-4%	·	·	·	·
CCc1ccc(-n2c(=O)c3sc4ccccc4c3n(CC(=O)NC3CCCC3)c2=O)cc1	?	1%	14%	5%	0%
CC(=O)OC1C[C@H](O[C@@H]2C(O)C[C@H](O[C@@H]3C(O)C[C@@H](OC4CC[C@]5(C)C(CCC6C5CC(O)[C@@]5(C)C(C7=CC(=O)OC7)CC[C@@]65O)C4)OC3C)OC2C)O[C@H](C)[C@H]1O[C@H]1OC(CO)C(O)C(O)C1O (stereo partly drawn)	0%	·	·	·	·
CC(=O)c1cn(Cc2ccccc2F)c2ccccc12	·	-8%	5.8µM*	1%	3%
CCC(COC(=O)c1cc(OC)c(OC)c(OC)c1)(c1ccccc1)N(C)C (stereo not drawn)	-2%	0%	21µM*!	?	8%
CCN1C(=O)c2ccccc2Sc2ccc(C(=O)N3CCC4(CC3)OCCO4)cc21	1%	-4%	?	-2%	1%
C[C@H]1CNC(=O)c2c(C(=O)N3CCN(C(=O)OC(C)(C)C)CC3)ncn21	·	·	·	?	0%
Cc1ccc(S(=O)(=O)NP(=O)(Oc2ccccc2)Oc2ccccc2)cc1	1%	0%	1%	-4%[38.3 µM]	-1%
COc1ccc2c(c1)[nH]c1c(C)nccc12	?	-7%	23µM*	0%	0%
CN1C(=O)c2ccccc2Sc2ccc(NC(=O)NCc3ccc(Cl)cc3)cc21	-8%	-11%	15µM*	0%	0%
CCN(CC)c1ccc(N=Cc2c(O)n(-c3ccccc3)c(=O)[nH]c2=O)cc1	-1%	-4%	?	3%	20%
O=P1(Oc2ccccc2)CC=CC(COCc2ccccc2)O1 (stereo not drawn)	·	-4%	5%	·	·
CCn1nc(-c2cccs2)nc2c(=O)n(C)c(=O)nc1-2	?	1.5µM*	5.2µM*	-2%	-4%
Cc1ccc(C)c(NP(=O)(Oc2ccccc2)Oc2ccccc2)c1	·	?	21µM*	-4%	0%
O=C(c1ccco1)N1CCN(C(=O)c2ccc(COc3ccc(Cl)cc3Cl)o2)CC1	·	-25%	26µM*	1%	7%
Cc1cccc(N2CCN(C(=O)CCNS(=O)(=O)c3ccc4c(c3)oc(=O)n4C)CC2)c1C	·	2%	21µM*	5%	2%
